Only some compounds are listed: those with a hit (about 1.1% of all), similar ones and a draw of the others.
HTR5A ag: counter-screen for OPRM1-OPRD1 agonists: human HTR5A agonism; P47898; HTR5A agonist assay, luminescence, cell-based; activation, % at 9.3 µM; 340,000 tested, 0.61% active; in the data active = activation mostly above about 9.5%, no sharp cut-off; inactive = mostly below about 7.6%;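 note: 0% = cells with vehicle only and 100% = reference agonist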
Target sequence (P47898 whole entry, looked up): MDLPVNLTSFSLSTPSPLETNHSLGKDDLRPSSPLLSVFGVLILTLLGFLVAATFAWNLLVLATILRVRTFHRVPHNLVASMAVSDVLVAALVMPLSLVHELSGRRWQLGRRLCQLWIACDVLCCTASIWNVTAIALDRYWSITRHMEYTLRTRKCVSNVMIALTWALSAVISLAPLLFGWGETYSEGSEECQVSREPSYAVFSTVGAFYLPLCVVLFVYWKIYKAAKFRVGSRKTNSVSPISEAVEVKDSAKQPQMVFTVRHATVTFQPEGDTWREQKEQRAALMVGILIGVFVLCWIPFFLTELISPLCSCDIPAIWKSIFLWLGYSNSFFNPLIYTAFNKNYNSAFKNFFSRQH
HTR5A inv ag: HTR5A inverse agonism, opioid heterodimer counter-screen; P47898; HTR5A cell line, luminescence; inhibition, % at 9.3 µM; 340,000 tested, 0.083% active; AID 504634; in the data active = inhibition mostly above about 23%, no sharp cut-off; inactive = mostly below about 18%;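 note: 0% = cells with DMSO and 100% = no-cell wells with DMSO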
MOR-DOR ag: OPRM1-OPRD1 heterodimerization agonism. activation, % at 9.3 µM. P35372+P41143. cells, luminescence. 340,000 tested, 0.3% active; in the data active = activation above about 18%;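 note: 0% = vehicle-treated cells and 100% = reference agonist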
OPRM1-OPRD1 inv: inverse agonists of human mu-delta opioid receptor heterodimerization; P35372+P41143; cell-based MOR-DOR heterodimer luminescence, inverse agonism; inhibition, % at 9.3 µM; 340,000 tested, 0.21% active; AID 504357; in the data active = inhibition above about 22%, passing the limit was not always enough;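 note: 0% = cells with DMSO and 100% = wells without cells with DMSO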
* hit, by the source's call.

SMILES | HTR5A ag | HTR5A inv ag | MOR-DOR ag | OPRM1-OPRD1 inv
Cc1c(C(=O)Nc2nc3ccccc3[nH]2)oc2ccccc12 | 11* | 6 | 7 | -51
CN1CCC(NC(=O)c2cc(-c3cccc(Br)c3)nc3ccccc23)CC1 | 3 | -9 | -3 | 17
O=C(O)c1cc(-c2ccc(-c3ccc(F)cc3)o2)nc2ccccc12 | -1 | 2 | -6 | 31
CSc1cccc(N=C2C(=O)Nc3ccccc32)c1 | -4 | 16 | -11 | 52*
CCOC(=O)CC1C(=O)NCCN1C(=O)COc1ccc(C(C)(C)C)cc1 (stereo not given) | 1 | -3 | -2 | 12
COc1cccc(CN2CCNC(=O)C2CC(=O)NC2CCCCCCC2)c1 (stereo not given) | -2 | 9 | -2 | 9
NNS(=O)(=O)c1ccc2c(c1)Cc1cc(S(=O)(=O)NN)ccc1-2 | 12* | -45 | -4 | 17
CCOC(=O)C(C)CC(C)C(=O)N1CCOCCN(C(=O)C(C)CC(C)C(=O)OCC)CCOCC1 (stereo not given) | 9.2* | -24 | 0 | -2
CC(=O)c1ccc(N=C2C(=O)Nc3ccccc32)cc1 | -2 | 9 | -11 | 53*
O=C1C2C3CCC(C3)C2C(=O)N1c1ccc(OS(=O)(=O)c2ccccc2)cc1 (stereo not given) | 13* | -2 | 3 | -13
Cc1ccc(S(=O)(=O)NCC(=O)OCC(=O)c2ccc(S(=O)(=O)N3CCCCC3)cc2)cc1C | -17 | 42* | -19 | 77*
OCC1CCCN(Cc2cn(Cc3ccccc3)nc2-c2cc3ccccc3o2)C1 (stereo not given) | 2 | -14 | -1 | 5
OC(Cc1cccnc1)c1ccccc1 (stereo not given) | 4 | -15 | -4 | 18
CC(C)N(CC(N)=O)C(=O)c1sc2cc(F)ccc2c1Cl | 13* | -22 | 1 | -3
O=C1NC[C@H](c2ccccc2)N(CCC23CC4CC(CC(C4)C2)C3)C1=O | 6 | 8 | -1 | 5
CCOC(=O)c1cc2sc(C)cc2n1CC(=O)N1CCOCC1 | -4 | 9 | 0 | -1
CNC(=S)N1CCn2cccc2C1c1ccc(F)cc1 (stereo not given) | 8.0* | -20 | 0 | -1
CCNC(=S)NNC(=S)NCc1ccccc1 | -3 | 13 | -4 | 21
CC(=O)Nc1ccc(NC(=O)COC(=O)c2ccc([N+](=O)[O-])o2)cc1 | 13* | -48 | 9 | -47
CS(=O)(=O)c1ccc(C(=O)NNC(=O)c2ccccc2-n2cccc2)cc1 | 2 | -6 | -2 | 8
COC(=O)c1c(NC(=O)CCC(=O)O)sc2c1CCCCC2 | 14* | -7 | -1 | 6
COc1ccc(-c2nn(Cc3ccccc3)cc2C(=O)N2CCN(c3ncccn3)CC2)cc1OC | 12* | -30 | -1 | 5
CCn1cnc2c1c(=O)n(CC(=O)NCC(C)C)c(=O)n2Cc1ccccc1 | 3 | -12 | 0 | 0
Cc1ccc(Nc2nc(-c3ccc(S(=O)(=O)N4CCCC4)cc3)cs2)cc1C | 10* | 3 | 2 | -9
CC(=O)N(Cc1cc2ccccc2[nH]c1=O)c1ccc(C)cc1 | 9.7* | -36 | -1 | 6
SMILES | HTR5A ag | HTR5A inv ag | MOR-DOR ag | OPRM1-OPRD1 inv
CS(=O)(=O)c1ccc(C(=O)Nc2nc(-c3ccco3)c(-c3ccco3)s2)cc1 | 45* | -109 | 1 | -7
Cc1nc2ccccc2n1S(=O)(=O)c1ccc(S(=O)(=O)N2CCCCCC2)cc1 | 14* | -37 | -2 | 8
CCN=c1sc(C(=O)OC)cc(=O)n1CC | 11* | 0 | -1 | 5
CCNC(=S)N/N=C/c1sc(N2CCCCC2)nc1-c1cccs1 | 1 | 15 | -3 | 14
OC(COC(c1ccccc1)c1ccccc1)CN1CCN(c2cccc(Cl)c2)CC1 (stereo not given) | 9 | -23 | 0 | -1
COC(=O)c1cc(C(=O)OCC(=O)NNC(=O)c2cccs2)cc([N+](=O)[O-])c1 | -2 | 5 | 1 | -7
O=C(O)CCC(=O)Nc1ccccc1C(=O)NCCc1ccccc1 | 12* | 20 | -2 | 9
O=C(COC(=O)c1cccnc1Cl)Nc1cccc(S(=O)(=O)N2CCOCC2)c1 | 12* | -42 | -3 | 13
COc1cc2c(cc1NC(=O)C(C)OC(=O)c1ccc(S(=O)(=O)Nc3ccccc3Cl)cc1)oc1ccccc12 (stereo not given) | 13* | -33 | -2 | 12
COC(=O)[C@@H]1[C@@H](C#N)C2(c3ccccc3-c3ccccc32)N(c2ccc(Cl)cc2)N1C#N | 8.7* | -9 | 10 | -52
